HIF-2a block = blocks HIF-2a reporter activity; inhibition, % at 18.8 µM; 786-0 RCC cells HIF-2a reporter, luciferase luminescence, overnight; hit rate 0.72% among 360,000;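 active means inhibition of the luminescence signal of 40% or more relative to plate controls, in a single-dose primary screen at 18.75 µM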
aSyn 5UTR inh = 5' untranslated region of α-synuclein, MLPCN primary screen | alpha-synuclein 5'UTR reporter, inhibitor activity | inhibition, % (tested at 7.5 µM) | hit rate 0.82% among 300,000; in the data active means inhibition above about 60%;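 further: H4 neuroglioblastoma cells stably carrying SNCA 5'UTR luciferase fusion; 0% = DMSO wells and 100% = positive control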
TWEAK Fn14 block = TWEAK-Fn14 signaling inhibition; TWEAK-stimulated Fn14 reporter cells, luciferase luminescence, 8 h; hit rate 2% among 360,000; inhibition, % at 10 µM; in the data active means inhibition above about 50%
HSP90 inh = inhibitors of HSP90 luciferase refolding in rabbit reticulocyte lysate; luciferase refolding luminescence, 3 h; inhibition, % at 5.6 µM; hit rate 0.91% among 290,000;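 active means inhibition above the screen-wide mean plus 3 SD, computed separately per campaign, cut at about 16% in these data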;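 further: 0% = DMSO wells and 100% = 60 µM geldanamycin wells; inhibitors lower the luminescence because luciferase stays unfolded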
TROY signal inh = TROY signaling inhibition; inhibition, % at 10 µM; hit rate 0.98% among 360,000; Q293 LMP1-TROYcd NF-kB luciferase reporter, 4 h;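 active means compounds whose plate-normalised and pattern-corrected inhibition of the luciferase reporter signal at the single screening dose is 50% or more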
C8 TRAIL sens = caspase-8 TRAIL sensitization | NB7+C8 cells + TRAIL, ATPlite viability luminescence | inhibition (viability loss, TRAIL sensitization), % at 10 µM | hit rate 1% among 360,000;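 active means compounds causing at least 50% loss of cell viability in the single-dose screen, relative to plate controls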
HSP90 inh confirm = confirmation of HSP90 inhibitors. shares compounds with HSP90 inh. rabbit reticulocyte lysate, luciferase refolding luminescence, 3 h. inhibition, % at 5.9 µM. hit rate 64% among 2,300; in the data active means inhibition above about 18%;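 further: 0% = vehicle wells and 100% = reference inhibitor wells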
FLuc counter = counter-screen for HSP90 inhibitors: inhibitors of firefly luciferase; shares compounds with HSP90 inh; inhibition, % at 5.9 µM; hit rate 48% among 2,300; purified native firefly luciferase, luminescence; AID 1847;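 active means inhibition above the mean inhibition of all tested sample wells plus 3 SD, cut at about 10% in these data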;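 further: 0% = DMSO with luciferase and 100% = wells lacking luciferase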
Target sequence (P08659 whole entry, looked up): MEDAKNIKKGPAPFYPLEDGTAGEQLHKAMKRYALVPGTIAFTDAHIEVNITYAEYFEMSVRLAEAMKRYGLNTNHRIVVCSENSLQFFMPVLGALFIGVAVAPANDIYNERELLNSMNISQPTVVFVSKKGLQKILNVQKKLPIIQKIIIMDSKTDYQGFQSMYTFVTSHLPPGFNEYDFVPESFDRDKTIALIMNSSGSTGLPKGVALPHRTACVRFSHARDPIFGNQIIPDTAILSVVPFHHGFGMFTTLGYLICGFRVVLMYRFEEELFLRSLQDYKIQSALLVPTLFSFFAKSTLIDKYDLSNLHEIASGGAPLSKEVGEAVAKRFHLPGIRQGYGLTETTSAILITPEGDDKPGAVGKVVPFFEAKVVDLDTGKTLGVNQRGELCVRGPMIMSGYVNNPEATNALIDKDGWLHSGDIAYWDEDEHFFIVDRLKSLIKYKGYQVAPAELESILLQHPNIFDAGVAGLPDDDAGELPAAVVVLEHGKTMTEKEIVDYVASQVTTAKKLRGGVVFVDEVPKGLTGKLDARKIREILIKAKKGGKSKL
The depositor's hits bear a star; x = no result given. An excerpt weighted towards active compounds, which were near 3.9% of everything screened.

SMILES | HIF-2a block | aSyn 5UTR inh | TWEAK Fn14 block | HSP90 inh | TROY signal inh | C8 TRAIL sens | HSP90 inh confirm | FLuc counter
COc1cccc(C(=O)Nc2ccc(N3CCN(S(C)(=O)=O)CC3)cc2)c1 | -90 | -21 | -12 | 18* | -30 | 13 | -8 | -19
CC1CCC(NC(=O)c2ccc3c(c2)OCO3)CC1 (stereo not drawn) | -43 | 20 | 54* | 24* | 0 | 34 | 46* | 27*
CCc1ccc(OCc2ccc(C(=O)OC)o2)cc1 | -21 | -220 | -21 | 56* | -66 | 6 | 75* | -14
O=C(Nc1cccc(O)c1)c1cc(-c2cccs2)on1 | -196 | -38 | 69* | 31* | 7 | 17 | 64* | 57*
CC(=O)NCCNC(=O)c1cccc(NS(=O)(=O)c2ccc3c(c2)OCCO3)c1 | 2 | 7 | 5 | x | -22 | -4 | x | x
CSc1ccccc1CNC(=O)C1(C)CCCN1CC(C)C (stereo not drawn) | 2 | x | 3 | x | 2 | -1 | x | x
COc1ccc(-c2noc(C3CCCN(C(=O)Nc4ccccc4)C3)n2)cc1 (stereo not drawn) | -88 | -102 | 20 | 19* | 34 | 0 | 3 | -6
CCc1ccccc1Nc1ccc(C(=O)O)cc1N | -112 | -52 | -1 | 2 | -2 | -2 | x | x
O=C(C[C@H]1C=C[C@@H](NS(=O)(=O)c2ccccc2)[C@@H](CO)O1)NCc1ccc(Cl)c(Cl)c1 | 12 | x | x | x | x | -8 | x | x
CCc1c(C(=O)OCc2ccccc2)[nH]c(C)c1C | -248 | -117 | -4 | -5 | -34 | -3 | x | x
Cc1cc(N2CCCCC2)n2ncc(-c3ccccc3)c2n1 | -87 | 56 | 81* | 37* | 77* | 48* | 50* | 54*
CCOC(=O)C1CCCN(C(=O)c2ccc3nc(-c4cccc(OC)c4)oc3c2)C1 (stereo not drawn) | -145 | -30 | 46 | 21* | 68* | 33 | 36* | 25*
COc1ccc(O)c(C(=O)CC(=O)c2ccccc2)c1 | x | 4 | x | 24* | x | x | 8 | -22
Cc1nn(-c2ccc(C(=O)O)cc2)c(N)c1-c1ccccc1 | -124 | -179 | 33 | 21* | -26 | 21 | 48* | -1
O=C(Nc1ccc(N2CCCCC2)cc1)c1ccccn1 | 93* | 114* | 100* | 92* | 87* | 93* | 93* | 89*
CCc1c(C)[nH]c(C(=O)OCc2ccccc2)c1C | -185 | -75 | -25 | 24* | -99 | 2 | -2 | -13
O=C(O)c1ccc(N=Nc2c(O)ccc3ncccc23)cc1 | -89 | -13 | 59* | 54* | -16 | -1 | 54* | 20*
Cc1ccnc(NC(=O)Nc2ccc(F)cc2)c1 | -193 | -86 | 5 | -1 | -21 | 14 | x | x
CC(=O)Nc1cc(-c2ccc(CO)cc2)cn2c(-c3cccc(C(F)(F)F)c3)cnc12 | 0 | x | -5 | x | -3 | 8 | x | x
CC(C)(C)c1ccc(C(=O)N2CCC2(C)C(=O)NCC(F)(F)F)cc1 (stereo not drawn) | 6 | x | 1 | x | -9 | -11 | x | x
Cc1nc2oc3ccccc3c(=O)c2cc1C(=O)O | -49 | -12 | -22 | 2 | -35 | -10 | x | x
S=c1[nH]nc(-c2ccc(Cl)cc2)n1Cc1ccccc1 | -6 | 27 | 0 | 46* | 10 | -5 | -6 | -8
Cc1ccc(S(=O)(=O)N2C[C@@H]3CCCC[C@@H]3[C@@H](C)[C@H]2c2cn(Cc3ccccc3)c3ncccc23)cc1 | -10 | x | 34 | x | 41 | 3 | x | x
Cc1cc2nc(-c3ccc(Cl)cc3)c(Cc3ccsc3)n2c(C)c1Br | -41 | x | -13 | x | -24 | 3 | x | x
COc1ccc(Cl)cc1-c1noc([C@@H]2O[C@H](CO)[C@H](O)[C@H](O)[C@H]2O)n1 | 8 | x | 11 | x | 3 | -7 | x | x
SMILES | HIF-2a block | aSyn 5UTR inh | TWEAK Fn14 block | HSP90 inh | TROY signal inh | C8 TRAIL sens | HSP90 inh confirm | FLuc counter
Cc1cccc(/C=c2\s/c(=C\C(=O)C(C)(C)C)[nH]c2=O)c1 | -98 | -4 | -26 | 0 | -31 | 36 | x | x
COc1cccc(CNc2cccc3cccnc23)c1O | -54 | -88 | 31 | 20* | 8 | 5 | -11 | -30
CCCc1nc2c(=O)n(C)c(=O)nc-2n(C)n1 | 80* | x | 104* | 75* | 90* | 96* | 83* | 85*
COc1ccc(NC(=O)CSc2nnc(C3CC3)n2-c2ccccc2)cc1 | -6 | 6 | -12 | 6 | -23 | -2 | x | x
COC(=O)[C@]12CCCCC=C1N(Cc1ccc3c(c1)OCO3)C(=O)[C@H](CC(=O)NCc1ccc(OC)c(OC)c1)C2 | -4 | x | x | x | x | 15 | x | x
CCNC(=S)NNC(=O)c1cc(-c2cccc(OCC)c2)nc2ccccc12 | -201 | -89 | -38 | 0 | -24 | 8 | x | x
NNC(=O)CN1CCN(c2ncc(C(F)(F)F)cc2Cl)CC1 | 13 | -14 | 3 | -2 | 20 | 2 | x | x
O=C(/C=C/c1ccccc1Cl)Nc1cccc(O)c1 | -190 | -31 | 31 | 23* | -42 | 72* | 36* | 15*
CC1CCCCC12NC(=O)N(CC(=O)NCc1ccc3c(c1)OCO3)C2=O (stereo not drawn) | 6 | -2 | 8 | 26* | -11 | -19 | -6 | -10
O=C(N/N=C/c1cccc([N+](=O)[O-])c1)c1cc(-c2ccc3c4c(cccc24)CC3)n[nH]1 | -4 | -23 | -13 | 1 | -14 | -16 | x | x
Cc1ccc(-c2nnc(CSc3nnc(COc4ccccc4)n3-c3ccccc3)o2)cc1 | -16 | -5 | -1 | 6 | -11 | 8 | x | x
C=CCOC(=O)c1ccccc1C(=O)OCC1CO1 (stereo not drawn) | 13 | x | 25 | x | -16 | -11 | x | x
Cc1cc(NC(=O)NC(=O)c2ccc(F)cc2F)n[nH]1 | -48 | -15 | 45 | 23* | 21 | 23 | 39* | 26*
CN1C(=O)C2(C(C#N)=C(N)N(c3ccc(Cl)cc3)C3=C2C(=O)CC(C)(C)C3)c2ccccc21 (stereo not drawn) | 10 | 3 | 11 | 37* | 15 | -6 | -3 | -5
CCN(CCO)c1ccc(N=Nc2cc(C)[nH]n2)cc1 | 55* | 102* | 91* | 57* | 69* | 86* | 76* | 68*
CCOc1ccc(CN2CCN(Cc3cc4ccccc4o3)CC2CCO)cc1 (stereo not drawn) | 15 | -3 | 15 | 61* | -5 | -8 | 2 | -2
CN(C)c1cccc(NC(=O)C2Cc3c(-c4ccc(Cl)cc4)ccnc3O2)c1 (stereo not drawn) | 17 | x | 20 | x | 24 | -4 | x | x
COc1cccc(-c2cc3nc4c(c(NCC(C)(C)CN(C)C)n3n2)CCCC4)c1 | -94 | -36 | 61* | 46* | 81* | 12 | 44* | 3
COc1cccc2c1OC1(N3CCOCC3)CCCCC1C2C[N+](=O)[O-] (stereo not drawn) | 10 | x | -4 | x | -10 | 3 | x | x
CC(C)N1CC(C(=O)Nc2ccc(S(=O)(=O)N3CCCCC3)cc2)CC1=O (stereo not drawn) | 4 | 11 | 3 | 26* | 33 | 0 | -5 | -11

Screens: PubChem, several laboratories
